Measured values: PubChem BioAssay (Tox21)
Unmarked numbers belong to inactive results. Results filed as inconclusive are left out. Entries that show only a call come without a potency. Activity calls are given as the source filed them. Unless noted, calls come from the whole dose curve; as a rule, active = well fitted curve in the direction sought with a large enough effect in the repeat runs; inconclusive = weak or mixed curves; inactive = no such curve, though single readings can be large; an effect the other way counts as inactive or inconclusive.

How the values were obtained:
[1] = target: Luciferin 4-monooxygenase (Photinus pyralis) (UniProt P08659); assay: qHTS assay to identify small molecule inhibitors of firefly luciferase (AID 1224835); note: nearly all actives have a fitted effect of over 25% in size
Method in brief: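 Quantitative HTS format; KM concentrations of both substrates. Purified P. pyralis FLuc activity quantified from luminescence images.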

[2] = qHTS assay to identify small molecule agonists of the constitutive androstane receptor (CAR) signaling pathway - cell viability counter screen (AID 1224836); note: nearly all actives have a fitted effect of over 45% in size
Method in brief: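 Fluorescence from CellTiter-Fluor indicates live cells after 23 h exposure. The human hepatoma line expresses hCAR and a CYP2B6-2.2kb reporter. Incubation medium contains 0.75 uM PK11195 (final).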

[3] = qHTS assay to identify small molecule antagonists of the constitutive androstane receptor (CAR) signaling pathway - cell viability counter screen (AID 1224837); note: nearly all actives have a fitted effect of over 45% in size
Method in brief: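 Multiplexed cytotoxicity read-out for the CAR antagonist screen: double-stable HepG2-CYP2B6-hCAR cells co-treated with 50 nM CITCO (final) and compound over 15 concentrations, incubated 23 hr, then assessed by CellTiter-Fluor fluorescence.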

[4] = target: Nuclear receptor subfamily 1 group I member 3 (Homo sapiens) (UniProt Q14994); assay: qHTS assay to identify small molecule antagonists of the constitutive androstane receptor (CAR) signaling pathway (AID 1224838); note: nearly all actives have a fitted effect of over 40% in size
Method in brief: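 Compounds were titrated across 15 concentrations onto HepG2 cells double-stably expressing hCAR and a CYP2B6-2.2kb reporter, together with 50 nM CITCO (final). After 24 h at 37 C, luciferase activity was measured by luminescence.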

[5] = target: Nuclear receptor subfamily 1 group I member 3 (Homo sapiens) (UniProt Q14994); assay: qHTS assay to identify small molecule agonists of the constitutive androstane receptor (CAR) signaling pathway (AID 1224839);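 note: HepG2 cells stably carrying human CAR and a CYP2B6 luciferase reporter; nearly all actives have a fitted effect of over 15% in size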
Method in brief: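 Stable hCAR/CYP2B6-2.2kb HepG2 line in DMEM with 10% FBS; compounds (15 concentrations) and 0.75 uM PK11195 final, 24 h at 37 C/5% CO2, then ONE-Glo luminescence after 30 min.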

[6] = qHTS assay to identify small molecule antagonists of the estrogen related receptor signaling pathway with the pleiotropic PPARgamma coactivator (PGC) from Tox21 10K library - cell viability counter screen (AID 1224840; active = well fitted cell-killing curve with a large enough effect in the repeat runs, not every such curve was filed as active; note: nearly all actives have a fitted effect of over 40% in size)
Method in brief: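 Step one, plate 2,000 PGC/ERR cells per well; step two, incubate 6 h at 37 C/5% CO2; step three, pin-transfer compounds; step four, incubate 17.5 h; step five, add CellTiter-Fluor and read fluorescence after 30 min.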

[7] = qHTS assay to identify small molecule antagonists of the estrogen related receptor signaling pathway with the pleiotropic PPARgamma coactivator (PGC) from Tox21 10K library (AID 1224841; call rule not given here; note: actives are mostly falling curves and most rising ones were filed inactive; nearly all actives have a fitted effect of over 50% in size)
Method in brief: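 Antagonism in this quantitative HTS is taken from loss of luciferase signal in PGC/ERR cells. Cells (2,000/well) are treated with compounds in DMSO after a 6 h settling period and read by One-Glo luminescence after 18 h.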

[8] = qHTS assay to identify small molecule agonists of the estrogen related receptor signaling pathway with the pleiotropic PPARgamma coactivator (PGC) from Tox21 10K library (AID 1224842); note: nearly all actives have a fitted effect of over 15% in size
Method in brief: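 PGC/ERR reporter cells (NTP line) were seeded 2,000 per well, rested 6 h at 37 C/5% CO2, then pin-dosed with compounds in DMSO for 18 h at 37 C; luciferase read by One-Glo luminescence after 30 min at room temperature.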

[9] = target: Thyrotropin receptor (Homo sapiens) (UniProt P16473); assay: qHTS assay to identify small molecule agonists of the thyroid stimulating hormone receptor (TSHR) signaling pathway (AID 1224843; calls by dose curve; note: nearly all actives have a fitted effect of over 45% in size)
Method in brief: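 TSHR-expressing HEK293 cells (800 per well) were exposed to compounds for 30 min at room temperature. cAMP was then detected by HTRF competition with cAMP-d2 and anti-cAMP cryptate, read after 1 h at room temperature. Fifteen concentrations, triplicate.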

[10] = qHTS assay to identify small molecule agonists of the hypoxia (HIF-1) signaling pathway - cell viability counter screen (AID 1224844; calls by dose curve; note: nearly all actives have a fitted effect of over 50% in size)
Method in brief: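 Tox21 10K compounds were added to HRE-bla ME-180 cells (0.5% dialyzed FBS) and incubated 17 hrs at 37C; ATP-based CellTiter-Glo luminescence then reported cell viability in the same wells.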

[11] = qHTS assay to identify small molecule antagonists of the estrogen related receptor (ERR) signaling pathway from Tox21 library (AID 1224848); note: nearly all actives have a fitted effect of over 50% in size
Method in brief: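 Cells: ERR line, 2,000/well; 6 h preincubation 37 C/5% CO2. Cpd in DMSO via pin tool; 18 h, 37 C. ONE-Glo, 30 min RT, luminescence.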

[12] = qHTS assay to identify small molecule agonists of the estrogen related receptor (ERR) signaling pathway from Tox21 library (AID 1224849; calls by dose curve; note: nearly all actives have a fitted effect of over 15% in size); conditions: ERR reporter cell line, ONE-Glo luciferase, 18 h; at 92.4 µM (top of the series) unless noted
Method in brief: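 Agonist signal is luciferase luminescence from an ERR reporter cell line treated 18 h at 37 C with DMSO-dissolved compounds, read 30 min after ONE-Glo addition at room temperature.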

[13] = qHTS RealTime-Glo MT Cell Viability Assay in HepG2 cells - 24 hour (AID 1224867); note: nearly all actives have a fitted effect of over 50% in size
Method in brief: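 HepG2 suspension premixed with RealTime-Glo reagents is plated at 600 cells per well and left 5 h at 37 C/5% CO2. Compounds in DMSO then go in, and bioluminescence reflecting viable cell number is recorded over 40 h.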

[14] = qHTS RealTime-Glo MT Cell Viability Assay in HEK293 cells - 32 hour (AID 1224868)
Method in brief: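 Reads taken at 0, 8, 16, 24, 32 and 40 h from the same wells. HEK293 cells (600/well) carried RealTime-Glo reagents from seeding, with compound added after a 5 h settle at 37 C.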

[15] = A CellTox Green Cytotoxicity Assay to monitor cytotoxicity in HEK293 cells - 0 hour (AID 1224869); note: nearly all actives have a fitted effect of over 50% in size
Method in brief: (§1)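 Cytotoxicity was tracked continuously in HEK293 cells by a DNA-binding dye excluded from viable cells. Compounds were transferred in DMSO 5 h after seeding; fluorescence was recorded at intervals up to 40 h.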

[16] = A CellTox Green Cytotoxicity Assay to monitor cytotoxicity in HEK293 cells - 40 hour (AID 1224871); note: nearly all actives have a fitted effect of over 45% in size
Method in brief: as §1

[17] = qHTS assay to identify small molecule agonists of H2AX (AID 1224845; active = well fitted activation curve with a large enough effect in the signal ratio in the repeat runs, not every such curve was filed as active; the % refers to the signal ratio)
Method in brief: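 Wild-type CHO-K1 cells plated overnight, then exposed 3 hr at 37C to compounds at 15 concentrations (0.76% DMSO). Lysed, then HTRF anti-pH2AX(S139)-cryptate/anti-H2AX-d2 detection after 24 hr at room temperature; emissions 665 and 620 nm.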

[18] = qHTS assay to identify small molecule agonists of the hypoxia (HIF-1) signaling pathway (AID 1224846; active = well fitted activation curve with a large enough effect in the signal ratio in the repeat runs, not every such curve was filed as active; the % refers to the signal ratio)
Method in brief: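 Steps: seed ME-180 HRE-bla cells (2,000/well, 0.5% dialyzed FBS); incubate 5 hrs at 37C; pin-transfer compounds or DMSO; incubate 17 hrs; add LiveBLAzer B/G substrate CCF4-AM; measure reporter activation by FRET.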

[19] = qHTS assay to identify small molecule agonists of H2AX - cell viability counter screen (AID 1224847; calls by dose curve; note: top concentration of the series differs between compounds; nearly all actives have a fitted effect of over 30% in size)
Method in brief: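 Viability of CHO-K1 (wild type) cells after 3 hr compound exposure was measured by CellTiter-Glo luminescence.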

[20] = qHTS RealTime-Glo MT Cell Viability Assay in HepG2 cells - 40 hour (AID 1224870); note: nearly all actives have a fitted effect of over 50% in size
Method in brief: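 HepG2 cells mixed with RealTime-Glo MT reagents (NanoLuc plus cell-permeant prosubstrate) were seeded at 600 cells/well, incubated 5 h at 37 C/5% CO2, then pinned with compounds in DMSO; nonlytic luminescence tracked viability during 40 h treatment.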

Chain of Luciferin 4-monooxygenase (Photinus pyralis) (P08659 whole entry, looked up): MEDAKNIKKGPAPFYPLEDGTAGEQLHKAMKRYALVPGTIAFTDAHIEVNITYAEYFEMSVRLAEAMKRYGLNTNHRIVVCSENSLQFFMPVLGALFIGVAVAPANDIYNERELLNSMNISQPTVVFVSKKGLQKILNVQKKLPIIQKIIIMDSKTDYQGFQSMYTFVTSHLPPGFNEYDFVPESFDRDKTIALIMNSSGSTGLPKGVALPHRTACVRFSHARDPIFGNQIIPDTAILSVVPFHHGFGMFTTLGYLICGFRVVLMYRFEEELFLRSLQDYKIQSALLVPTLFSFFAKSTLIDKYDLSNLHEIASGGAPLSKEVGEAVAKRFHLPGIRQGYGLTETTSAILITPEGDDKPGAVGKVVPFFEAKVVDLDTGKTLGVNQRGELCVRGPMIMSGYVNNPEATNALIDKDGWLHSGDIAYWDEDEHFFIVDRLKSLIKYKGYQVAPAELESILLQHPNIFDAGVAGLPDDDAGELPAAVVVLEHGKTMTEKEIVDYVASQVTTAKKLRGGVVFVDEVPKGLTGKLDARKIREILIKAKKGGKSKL
Chain of Nuclear receptor subfamily 1 group I member 3 (Homo sapiens) (Q14994 whole entry, looked up): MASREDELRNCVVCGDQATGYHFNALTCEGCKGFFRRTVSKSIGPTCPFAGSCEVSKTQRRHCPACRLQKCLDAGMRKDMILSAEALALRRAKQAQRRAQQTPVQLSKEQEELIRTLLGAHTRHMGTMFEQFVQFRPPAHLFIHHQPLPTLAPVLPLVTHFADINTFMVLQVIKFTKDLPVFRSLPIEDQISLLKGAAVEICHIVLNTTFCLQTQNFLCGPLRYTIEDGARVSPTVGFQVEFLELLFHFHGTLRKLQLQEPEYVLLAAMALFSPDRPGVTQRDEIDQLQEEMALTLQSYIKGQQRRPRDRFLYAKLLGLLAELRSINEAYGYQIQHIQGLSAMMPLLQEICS
Chain of Thyrotropin receptor (Homo sapiens) (P16473 whole entry, looked up): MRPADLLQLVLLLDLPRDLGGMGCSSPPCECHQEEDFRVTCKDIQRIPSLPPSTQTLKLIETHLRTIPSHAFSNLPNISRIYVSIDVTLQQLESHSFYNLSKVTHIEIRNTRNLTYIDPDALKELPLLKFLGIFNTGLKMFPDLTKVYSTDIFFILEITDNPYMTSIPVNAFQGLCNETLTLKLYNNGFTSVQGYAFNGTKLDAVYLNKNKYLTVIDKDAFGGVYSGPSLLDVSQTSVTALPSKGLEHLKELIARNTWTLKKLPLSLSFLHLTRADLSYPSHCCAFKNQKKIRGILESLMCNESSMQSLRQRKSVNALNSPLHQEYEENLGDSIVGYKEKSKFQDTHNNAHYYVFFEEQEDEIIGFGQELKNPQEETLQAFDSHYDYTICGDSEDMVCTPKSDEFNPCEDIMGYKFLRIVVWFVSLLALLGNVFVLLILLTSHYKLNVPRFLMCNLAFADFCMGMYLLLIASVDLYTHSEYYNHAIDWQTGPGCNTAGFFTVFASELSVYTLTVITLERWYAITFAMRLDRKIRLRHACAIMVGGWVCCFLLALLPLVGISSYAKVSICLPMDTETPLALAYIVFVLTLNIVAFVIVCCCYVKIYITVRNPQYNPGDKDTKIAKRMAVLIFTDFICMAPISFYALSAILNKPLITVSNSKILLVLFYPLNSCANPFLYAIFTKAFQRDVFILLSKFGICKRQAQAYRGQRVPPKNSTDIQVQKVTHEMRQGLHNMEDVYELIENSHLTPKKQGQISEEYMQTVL

CCCOc1ccc2c(c1)CC[C@@H]1[C@@H]2CC[C@]2(C)C(OC)CC[C@@H]12 (some centres undefined)
Potency [1]: inactive
Potency [2]: inactive
Potency [3]: inactive
Potency [4]: inactive
Potency [5]: inactive
Potency [6]: inactive
Potency [7]: inactive
Potency [8]: inactive
Potency [9]: inactive
Potency [10]: inactive
Potency [11]: inactive
activity change, positive = activation [12]: -2.22% [at 42.5 µM]
Potency [13]: inactive
Potency [14]: inactive
Potency [15]: inactive
Potency [16]: inactive

O=C1CCCc2ccccc21
Potency [1]: inactive
Potency [2]: inactive
Potency [3]: inactive
Potency [4]: inactive
Potency [5]: inactive
Potency [6]: inactive
Potency [7]: inactive
Potency [8]: inactive
Potency [10]: inactive
Potency [17]: inactive
outcome [18]: inactive
Potency [19]: inactive
Potency [11]: inactive
activity change, positive = activation [12]: 6.42%
Potency [13]: inactive
Potency [14]: inactive
Potency [15]: inactive
Potency [20]: inactive
Potency [16]: inactive

NC/C=C/C(=O)O
Potency [1]: inactive
Potency [2]: inactive
Potency [3]: inactive
Potency [4]: inactive
Potency [5]: inactive
Potency [6]: inactive
Potency [7]: inactive
Potency [8]: inactive
Potency [9]: inactive
Potency [17]: inactive
Potency [19]: inactive
Potency [11]: inactive
activity change, positive = activation [12]: 6.36% [at 42.5 µM]
Potency [13]: inactive
Potency [14]: inactive
Potency [15]: inactive
Potency [20]: inactive
Potency [16]: inactive

Cc1cccc(C)c1NC(=O)CN1CCCCCC1
Potency [1]: inactive
Potency [2]: inactive
Potency [3]: inactive
Potency [4]: inactive
Potency [5]: inactive
Potency [6]: inactive
Potency [7]: inactive
Potency [8]: inactive
Potency [9]: inactive
outcome [18]: inactive
Potency [19]: inactive
Potency [11]: inactive
activity change, positive = activation [12]: 0.669% [at 42.5 µM]
Potency [13]: inactive
Potency [14]: inactive
Potency [15]: inactive
Potency [20]: inactive
Potency [16]: inactive

COc1ccccc1OCC(O)COC(N)=O (centres undefined)
Potency [1]: inactive
Potency [2]: inactive
Potency [3]: inactive
Potency [4]: inactive
Potency [5]: inactive
Potency [6]: inactive
Potency [7]: inactive
Potency [8]: inactive
Potency [9]: inactive
Potency [10]: inactive
Potency [17]: inactive
Potency [19]: inactive
Potency [11]: inactive
activity change, positive = activation [12]: 6.93% [at 42.5 µM]
Potency [13]: inactive
Potency [14]: inactive
Potency [15]: inactive
Potency [20]: inactive
Potency [16]: inactive

C[C@@H]1CN(c2c(F)c(F)c3c(=O)c(C(=O)O)cn(C4CC4)c3c2F)C[C@H](C)N1
activity change, negative = inhibition [1]: 4.05% [at 23.6 µM]
viability change, negative = cytotoxic [2]: 4.91% [at 19 µM]
activity change, negative = cytotoxicity [3]: 2.19% [at 19 µM]
activity, negative = inhibition [4]: 14.9% [at 19 µM]
activation [5]: 0.519% [at 19 µM]
viability change, negative = cytotoxic [6]: 2.41% [at 19 µM]
activity, negative = inhibition [7]: 20.9% [at 19 µM]
activation [8]: 6.21% [at 19 µM]
activation [9]: -4.01% [at 19 µM]
activity change, negative = cytotoxicity [10]: 2.14% [at 15.8 µM]
activation [18]: 0.101% [at 15.8 µM]
activity change, negative = cytotoxicity [19]: 5.9% [at 31.6 µM]
activity, negative = inhibition [11]: 2.94% [at 19 µM]
activity change, positive = activation [12]: 1.67% [at 19 µM] (active)
activity change, negative = cytotoxicity [13]: 0.621% [at 15.8 µM]
activity change, negative = cytotoxic [14]: 11.6% [at 15.8 µM]
cytotoxicity [15]: 5.43% [at 15.8 µM]
activity change, negative = cytotoxic [20]: 1.26% [at 15.8 µM]
cytotoxicity increase [16]: -4.55% [at 15.8 µM]

OCCN(CCO)CCN(CCO)CCO
Potency [1]: inactive
Potency [2]: inactive
Potency [3]: inactive
Potency [4]: inactive
Potency [5]: inactive
Potency [6]: inactive
Potency [7]: inactive
Potency [8]: inactive
Potency [9]: inactive
Potency [10]: inactive
Potency [17]: inactive
outcome [18]: inactive
Potency [19]: inactive
Potency [11]: inactive
activity change, positive = activation [12]: -1.05%
Potency [13]: inactive
Potency [14]: inactive
Potency [15]: inactive
Potency [20]: inactive
Potency [16]: inactive
